Among the test systems are T-47D breast; BT-549 breast; MDA-MB-435 melanoma; SW-620 colon; MCF7 breast; HCT-116 colon; HCC-2998 colon; KM12 colon; MDA-MB-468 breast.
Common to all, as to assay: NCI-60 one-dose screen, 48 h (100 = growth as untreated, 0 = no growth, -100 = all killed)
What all share (details): 10 µM

Experimental findings from PubChem BioAssay (NCI) are described below.

About 83,000 compounds went through this panel and 20% of them were active in at least one assay; those are over-represented in the sample as a whole.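 Activity criterion: percent growth below 10, measured after cells in 96-well plates were exposed to a single compound concentration for 48 hours.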 Activity calls are given as the source filed them.

Regarding `Cc1ccc2nc3c(nc2c1)c1cc(I)ccc1n3CCN(C)C`, the growth in the assay with T-47D breast was 44.8% (inactive); in the assay on BT-549 breast, 60.2% (inactive); with MDA-MB-435 melanoma it was 13.7% (inactive); in the assay with SW-620 colon, 15.9% (inactive); in the assay with MCF7 breast, -4.43% (active); with HCT-116 colon, 9.81% (active). The growth with HCC-2998 colon is -15.6% (active); in the assay with KM12 colon, 21.1% (inactive); in the assay on MDA-MB-468 breast, 5.08% (active).

Consider `CC(=O)Nc1ccc(-c2cn(-c3cccc(C(=O)Nc4cc(CN5CCOCC5)cc(C(F)(F)F)c4)c3)nn2)cn1`, for which the growth is -71.5% (active) in the assay with T-47D breast; -82.1% (active) with BT-549 breast; -89.1% (active) with MDA-MB-435 melanoma; -72.6% (active) in the assay on SW-620 colon; -84% (active) in the assay on MCF7 breast; -56.1% (active) with HCT-116 colon. Besides, the growth with HCC-2998 colon is -95.6% (active); in the assay with KM12 colon it was -42.7% (active); with MDA-MB-468 breast, -92.1% (active).

With `Clc1ccc2c(N/N=C/c3c[nH]c4ccc(Br)cc34)ccnc2c1`, the growth is -54.6% (active) with T-47D breast; -79.5% (active) in the assay with BT-549 breast; -77.3% (active) in the assay with MDA-MB-435 melanoma; 2.03% (active) in the assay on SW-620 colon; -56.8% (active) with MCF7 breast; -10.3% (active) in the assay with HCT-116 colon. Also, the growth is -92.5% (active) in the assay with HCC-2998 colon, -81.7% (active) with KM12 colon and -94.2% (active) in the assay with MDA-MB-468 breast.

Consider `O=S(=O)(Nc1ncccn1)c1ccc(-n2c(-c3ccc(Br)cc3)nc(-c3ccccc3)c2-c2ccccc2)cc1`, for which the growth in the assay on T-47D breast is 2.77% (active); with BT-549 breast, 8.3% (active); in the assay with MDA-MB-435 melanoma it was 42.7% (inactive); in the assay with SW-620 colon, 48.5% (inactive); in the assay on MCF7 breast, 28.6% (inactive); in the assay on HCT-116 colon it was 34.5% (inactive). Further, the results for the growth in the assay on HCC-2998 colon, in the assay on KM12 colon and in the assay on MDA-MB-468 breast were 39.7% (inactive), 27.7% (inactive) and 24.3% (inactive), respectively.

For `O=c1nc(-c2ccccc2)cc(-c2cc3ccccc3nc2Cl)[nH]1`, the growth in the assay on T-47D breast is 45.5% (inactive); in the assay with BT-549 breast, 12.9% (inactive); with MDA-MB-435 melanoma, 53.5% (inactive); in the assay with SW-620 colon, -63.6% (active); in the assay with MCF7 breast, 4.69% (active); in the assay with HCT-116 colon, -91.6% (active). Moreover, the figures for the growth in the assay on HCC-2998 colon, in the assay on KM12 colon and in the assay on MDA-MB-468 breast were 44.9% (inactive), -15.4% (active) and 17.2% (inactive), respectively.

Regarding `OCCCNc1oc(-c2ccccc2)nc1[P+](c1ccccc1)(c1ccccc1)c1ccccc1`, the growth in the assay with T-47D breast was 7.19% (active); in the assay with BT-549 breast it was -40.5% (active); in the assay on MDA-MB-435 melanoma it was 6.46% (active); in the assay with SW-620 colon it was 11.5% (inactive); in the assay on MCF7 breast it was 0.534% (active); with HCT-116 colon, 7.82% (active). The values for the growth with HCC-2998 colon, in the assay with KM12 colon and in the assay on MDA-MB-468 breast were 2.5% (active), -45.9% (active) and -41.3% (active), respectively.

For the compound `CN1CCCN(Cc2ccc(C(=O)Nc3cccc(Nc4ccc5cc(O)ccc5n4)c3)cc2C(F)(F)F)CC1`, the growth in the assay on T-47D breast was 88.7% (inactive); in the assay on BT-549 breast, 98% (inactive); in the assay on MDA-MB-435 melanoma it was 37.9% (inactive); in the assay with SW-620 colon it was -25.8% (active); in the assay on MCF7 breast it was -22.8% (active); in the assay with HCT-116 colon it was 3.55% (active). For the same compound, the growth in the assay on HCC-2998 colon is -15.1% (active); with KM12 colon, 25.8% (inactive); in the assay with MDA-MB-468 breast, 5.76% (active).

In the case of `CN1CCN(Cc2ccc(NC(=O)c3cncc(C#Cc4cnc5ccc(N[C@H]6CCOC6)nn45)c3)cc2C(F)(F)F)CC1`, the growth in the assay with T-47D breast was -64.7% (active); in the assay on BT-549 breast it was -67.7% (active); in the assay with MDA-MB-435 melanoma, -79.6% (active); with SW-620 colon, -69.8% (active); with MCF7 breast, -84.4% (active); in the assay with HCT-116 colon it was -62.6% (active). Besides, the growth was -96.4% (active) in the assay on HCC-2998 colon, -89.7% (active) in the assay with KM12 colon and -94% (active) with MDA-MB-468 breast.

Regarding `O=C(Nc1cccc(C(F)(F)F)c1)c1cncc(C#Cc2cnc3ccc(N4CCOCC4)nn23)c1`, the growth in the assay on T-47D breast is 1.64% (active); with BT-549 breast, -37.5% (active); with MDA-MB-435 melanoma, 4.32% (active); in the assay with SW-620 colon, 2.23% (active); with MCF7 breast it was -30% (active); with HCT-116 colon, 0.369% (active). Besides, the results for the growth with HCC-2998 colon, in the assay on KM12 colon and with MDA-MB-468 breast were -4.89% (active), -24.1% (active) and -64.7% (active), respectively.

Consider `COc1ccccc1NCc1ccc(CO)n1-c1ccc(C)cc1`, for which the growth with T-47D breast is 77.4% (inactive); with BT-549 breast it was 101% (inactive); in the assay on MDA-MB-435 melanoma, 110% (inactive); in the assay with SW-620 colon, 109% (inactive); in the assay on MCF7 breast, 85.3% (inactive); in the assay on HCT-116 colon it was 80% (inactive). The results for the growth in the assay with HCC-2998 colon, in the assay with KM12 colon and in the assay on MDA-MB-468 breast were 114% (inactive), 105% (inactive) and 97.3% (inactive), respectively.

Regarding `Cc1ccc(C(=O)Nc2ccc(-n3c(C)nc4c(cnn4-c4ccccc4)c3=O)cc2)cc1`, the growth in the assay on T-47D breast is 34.6% (inactive); in the assay on BT-549 breast, 59.2% (inactive); with MDA-MB-435 melanoma it was 70.5% (inactive); in the assay on SW-620 colon, 86.2% (inactive); with MCF7 breast, 47.8% (inactive); in the assay with HCT-116 colon it was 51.5% (inactive). Also, the growth with HCC-2998 colon is 88.4% (inactive); in the assay on KM12 colon it was 77.5% (inactive); with MDA-MB-468 breast, 21.1% (inactive).

With `COc1cc2c3c(n(CCCn4ccnc4)c(=O)c2cc1OC)-c1nc2c(cc1C3=O)OCO2`, the growth is 21.8% (inactive) in the assay with T-47D breast; 29.6% (inactive) with BT-549 breast; 52.2% (inactive) in the assay with MDA-MB-435 melanoma; 37% (inactive) in the assay on SW-620 colon; 7.42% (active) in the assay with MCF7 breast; 30.4% (inactive) in the assay on HCT-116 colon. For the same compound, the results for the growth with HCC-2998 colon, in the assay on KM12 colon and in the assay on MDA-MB-468 breast were 72.2% (inactive), 59.6% (inactive) and -29.8% (active), respectively.

Take `Cc1ccc(-c2nc3ccc(C(=O)N=Nc4c(O)[nH]c5ccc([N+](=O)[O-])cc45)cc3[nH]2)cc1`: the growth in the assay with T-47D breast is 51.8% (inactive); with BT-549 breast, 98.7% (inactive); in the assay on MDA-MB-435 melanoma, 62.6% (inactive); in the assay on SW-620 colon it was 42.2% (inactive); with MCF7 breast it was 65.9% (inactive); with HCT-116 colon, 12.7% (inactive). The growth in the assay on HCC-2998 colon was 54% (inactive); in the assay on KM12 colon, 104% (inactive); in the assay with MDA-MB-468 breast, 59% (inactive).

With `CC(=O)Nc1nc(-c2ccc(N3CCN(C)CC3)c(NS(=O)(=O)c3cccc4c(N(C)C)cccc34)c2)cs1`, the growth in the assay with T-47D breast is 35.6% (inactive); in the assay on BT-549 breast, 36.6% (inactive); in the assay with MDA-MB-435 melanoma, 51.5% (inactive); with SW-620 colon, 70.9% (inactive); in the assay on MCF7 breast it was 34.9% (inactive); in the assay on HCT-116 colon it was 28.2% (inactive). Also, the growth in the assay with HCC-2998 colon is 43% (inactive); in the assay with KM12 colon it was 59.8% (inactive); with MDA-MB-468 breast, 58.2% (inactive).
